Measured values: ChEMBL document CHEMBL2218924, “A broad activity screen in support of a chemogenomic map for kinase signalling research and drug discovery” (Biochem J, 2013)

Key:
[1] = molecular target: Homeodomain-interacting protein kinase 3 (Homo sapiens) (UniProt Q9H422); details: at 10 µM
[2] = molecular target: T1, Serine/threonine-protein kinase haspin (Homo sapiens) (UniProt Q8TF76); details: at 1 µM
T1 sequence (whole entry): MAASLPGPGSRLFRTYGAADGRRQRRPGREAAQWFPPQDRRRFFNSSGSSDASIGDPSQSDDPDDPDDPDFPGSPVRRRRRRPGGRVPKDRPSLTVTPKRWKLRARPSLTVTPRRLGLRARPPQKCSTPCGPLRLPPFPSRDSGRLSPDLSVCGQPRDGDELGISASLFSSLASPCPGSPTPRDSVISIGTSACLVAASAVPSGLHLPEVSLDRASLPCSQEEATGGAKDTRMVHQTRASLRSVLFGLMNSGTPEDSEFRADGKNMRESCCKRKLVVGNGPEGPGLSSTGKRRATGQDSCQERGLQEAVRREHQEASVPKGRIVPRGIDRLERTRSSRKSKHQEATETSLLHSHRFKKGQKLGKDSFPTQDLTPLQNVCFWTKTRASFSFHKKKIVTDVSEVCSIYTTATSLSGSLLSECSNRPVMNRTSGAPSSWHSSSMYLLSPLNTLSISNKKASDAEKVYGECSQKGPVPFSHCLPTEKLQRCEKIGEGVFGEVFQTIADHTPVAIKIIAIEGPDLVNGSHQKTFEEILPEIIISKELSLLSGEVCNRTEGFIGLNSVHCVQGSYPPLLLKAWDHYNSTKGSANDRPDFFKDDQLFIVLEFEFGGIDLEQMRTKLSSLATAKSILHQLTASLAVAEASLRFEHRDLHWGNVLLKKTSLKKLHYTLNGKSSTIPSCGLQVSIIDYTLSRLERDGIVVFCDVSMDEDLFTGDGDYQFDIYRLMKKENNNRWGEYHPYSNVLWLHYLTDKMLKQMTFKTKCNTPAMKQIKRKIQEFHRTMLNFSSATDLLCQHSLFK

[3] = molecular target: T1, Serine/threonine-protein kinase haspin (Homo sapiens); details: at 10 µM
[4] = molecular target: Tyrosine-protein kinase HCK (Homo sapiens) (UniProt P08631); details: at 1 µM
Sequence of Tyrosine-protein kinase HCK (Homo sapiens) (P08631 2-526 limits assumed): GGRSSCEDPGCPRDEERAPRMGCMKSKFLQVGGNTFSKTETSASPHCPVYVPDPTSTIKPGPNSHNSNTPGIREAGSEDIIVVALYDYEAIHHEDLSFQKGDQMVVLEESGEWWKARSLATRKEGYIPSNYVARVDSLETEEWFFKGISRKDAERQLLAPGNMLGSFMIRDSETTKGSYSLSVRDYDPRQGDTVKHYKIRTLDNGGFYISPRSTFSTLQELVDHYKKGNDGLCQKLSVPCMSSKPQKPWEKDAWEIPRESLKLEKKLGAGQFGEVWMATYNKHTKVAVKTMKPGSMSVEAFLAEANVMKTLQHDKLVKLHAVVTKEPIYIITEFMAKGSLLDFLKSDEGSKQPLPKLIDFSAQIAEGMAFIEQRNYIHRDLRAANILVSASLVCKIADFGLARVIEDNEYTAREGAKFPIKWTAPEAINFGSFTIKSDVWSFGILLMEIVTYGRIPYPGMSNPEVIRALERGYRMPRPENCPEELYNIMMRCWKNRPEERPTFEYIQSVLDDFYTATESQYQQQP

[5] = molecular target: Tyrosine-protein kinase HCK (Homo sapiens) (UniProt P08631); details: at 10 µM
[6] = molecular target: Tyrosine-protein kinase HCK (Homo sapiens) (UniProt P08631); details: at 1 µM; remark: listed apart in the source
[7] = molecular target: Tyrosine-protein kinase HCK (Homo sapiens) (UniProt P08631); details: at 10 µM; remark: listed apart in the source
[8] = molecular target: Insulin-like growth factor 1 receptor (Homo sapiens) (UniProt P08069); details: at 1 µM
Sequence of Insulin-like growth factor 1 receptor (Homo sapiens) (P08069 31-736 limits assumed): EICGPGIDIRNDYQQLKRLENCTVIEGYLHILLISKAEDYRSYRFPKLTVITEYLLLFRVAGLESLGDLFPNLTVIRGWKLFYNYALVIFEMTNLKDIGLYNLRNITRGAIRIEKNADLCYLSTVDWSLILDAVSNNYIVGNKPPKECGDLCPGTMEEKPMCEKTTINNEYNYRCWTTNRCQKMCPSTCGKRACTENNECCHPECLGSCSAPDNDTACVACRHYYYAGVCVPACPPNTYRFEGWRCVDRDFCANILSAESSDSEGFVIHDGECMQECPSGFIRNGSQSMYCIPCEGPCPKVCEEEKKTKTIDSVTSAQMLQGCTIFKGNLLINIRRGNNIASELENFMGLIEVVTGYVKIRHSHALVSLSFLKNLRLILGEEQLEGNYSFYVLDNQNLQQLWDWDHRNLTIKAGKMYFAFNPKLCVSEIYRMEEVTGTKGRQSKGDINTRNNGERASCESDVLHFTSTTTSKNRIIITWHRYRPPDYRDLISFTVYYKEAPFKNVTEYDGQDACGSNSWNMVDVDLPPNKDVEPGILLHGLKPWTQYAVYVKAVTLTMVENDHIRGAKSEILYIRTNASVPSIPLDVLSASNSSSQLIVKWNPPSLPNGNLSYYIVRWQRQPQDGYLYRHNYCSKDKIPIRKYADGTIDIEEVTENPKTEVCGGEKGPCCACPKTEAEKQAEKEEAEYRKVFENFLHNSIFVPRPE
Sequence of Insulin-like growth factor 1 receptor (Homo sapiens) (P08069 741-1367 limits assumed): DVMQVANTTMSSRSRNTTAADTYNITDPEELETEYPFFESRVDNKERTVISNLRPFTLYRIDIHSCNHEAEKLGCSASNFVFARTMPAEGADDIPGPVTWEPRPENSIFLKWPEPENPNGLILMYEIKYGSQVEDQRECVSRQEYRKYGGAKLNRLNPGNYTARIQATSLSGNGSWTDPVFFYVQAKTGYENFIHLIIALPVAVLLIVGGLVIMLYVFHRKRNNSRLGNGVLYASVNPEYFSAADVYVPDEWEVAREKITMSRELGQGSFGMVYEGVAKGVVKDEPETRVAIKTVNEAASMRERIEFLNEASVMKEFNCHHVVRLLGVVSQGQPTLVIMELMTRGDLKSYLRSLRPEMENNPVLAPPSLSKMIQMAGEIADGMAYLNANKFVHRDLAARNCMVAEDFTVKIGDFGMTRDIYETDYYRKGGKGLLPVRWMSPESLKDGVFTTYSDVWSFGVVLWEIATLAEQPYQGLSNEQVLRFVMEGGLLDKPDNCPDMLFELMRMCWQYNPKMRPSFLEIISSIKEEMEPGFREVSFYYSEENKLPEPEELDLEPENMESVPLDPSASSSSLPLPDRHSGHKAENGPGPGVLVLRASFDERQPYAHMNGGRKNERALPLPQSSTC

[9] = molecular target: Insulin-like growth factor 1 receptor (Homo sapiens) (UniProt P08069); details: at 10 µM
[10] = molecular target: T2, Protein kinase C zeta type (Homo sapiens) (UniProt Q05513); details: at 10 µM
T2 sequence (whole entry): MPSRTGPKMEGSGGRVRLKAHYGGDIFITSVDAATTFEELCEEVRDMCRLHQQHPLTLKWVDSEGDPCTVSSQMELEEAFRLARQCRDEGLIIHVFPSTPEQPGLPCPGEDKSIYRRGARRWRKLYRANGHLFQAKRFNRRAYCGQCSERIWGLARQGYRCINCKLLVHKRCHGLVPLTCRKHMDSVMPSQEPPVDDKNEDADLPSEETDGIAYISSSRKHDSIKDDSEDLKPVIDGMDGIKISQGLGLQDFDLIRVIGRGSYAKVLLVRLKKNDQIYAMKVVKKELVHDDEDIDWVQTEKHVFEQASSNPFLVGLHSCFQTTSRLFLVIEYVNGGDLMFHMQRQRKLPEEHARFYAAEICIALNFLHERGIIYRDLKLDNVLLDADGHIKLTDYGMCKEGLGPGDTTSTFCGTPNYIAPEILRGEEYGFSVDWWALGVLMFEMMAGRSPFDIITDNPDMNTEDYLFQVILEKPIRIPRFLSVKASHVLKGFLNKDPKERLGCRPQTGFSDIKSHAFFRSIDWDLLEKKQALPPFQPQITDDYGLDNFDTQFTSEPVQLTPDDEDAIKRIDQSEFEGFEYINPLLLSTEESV

[11] = molecular target: Protein kinase C eta type (Homo sapiens) (UniProt P24723); details: at 1 µM
Sequence of Protein kinase C eta type (Homo sapiens) (P24723 whole entry): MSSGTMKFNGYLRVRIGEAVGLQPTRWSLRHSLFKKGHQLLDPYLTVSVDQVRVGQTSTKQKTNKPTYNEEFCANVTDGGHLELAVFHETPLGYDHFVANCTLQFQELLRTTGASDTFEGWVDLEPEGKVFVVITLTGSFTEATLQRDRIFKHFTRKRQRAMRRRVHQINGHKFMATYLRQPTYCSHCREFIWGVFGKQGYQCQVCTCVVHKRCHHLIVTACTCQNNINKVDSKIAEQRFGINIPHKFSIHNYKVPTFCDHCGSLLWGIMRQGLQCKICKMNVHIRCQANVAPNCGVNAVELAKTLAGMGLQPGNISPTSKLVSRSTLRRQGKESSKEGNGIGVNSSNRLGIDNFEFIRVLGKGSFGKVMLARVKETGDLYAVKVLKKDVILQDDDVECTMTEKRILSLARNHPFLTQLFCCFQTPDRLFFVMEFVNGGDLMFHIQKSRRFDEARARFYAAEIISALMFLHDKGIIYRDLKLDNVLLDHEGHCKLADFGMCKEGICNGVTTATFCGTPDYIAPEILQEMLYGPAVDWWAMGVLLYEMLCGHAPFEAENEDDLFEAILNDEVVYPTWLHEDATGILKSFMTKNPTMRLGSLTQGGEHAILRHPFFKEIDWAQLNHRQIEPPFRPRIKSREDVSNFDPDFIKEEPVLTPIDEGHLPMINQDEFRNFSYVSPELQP

[12] = molecular target: Protein kinase C eta type (Homo sapiens) (UniProt P24723); details: at 10 µM
[13] = molecular target: Protein kinase C theta type (Homo sapiens) (UniProt Q04759); details: at 1 µM
Sequence of Protein kinase C theta type (Homo sapiens) (Q04759 whole entry, looked up): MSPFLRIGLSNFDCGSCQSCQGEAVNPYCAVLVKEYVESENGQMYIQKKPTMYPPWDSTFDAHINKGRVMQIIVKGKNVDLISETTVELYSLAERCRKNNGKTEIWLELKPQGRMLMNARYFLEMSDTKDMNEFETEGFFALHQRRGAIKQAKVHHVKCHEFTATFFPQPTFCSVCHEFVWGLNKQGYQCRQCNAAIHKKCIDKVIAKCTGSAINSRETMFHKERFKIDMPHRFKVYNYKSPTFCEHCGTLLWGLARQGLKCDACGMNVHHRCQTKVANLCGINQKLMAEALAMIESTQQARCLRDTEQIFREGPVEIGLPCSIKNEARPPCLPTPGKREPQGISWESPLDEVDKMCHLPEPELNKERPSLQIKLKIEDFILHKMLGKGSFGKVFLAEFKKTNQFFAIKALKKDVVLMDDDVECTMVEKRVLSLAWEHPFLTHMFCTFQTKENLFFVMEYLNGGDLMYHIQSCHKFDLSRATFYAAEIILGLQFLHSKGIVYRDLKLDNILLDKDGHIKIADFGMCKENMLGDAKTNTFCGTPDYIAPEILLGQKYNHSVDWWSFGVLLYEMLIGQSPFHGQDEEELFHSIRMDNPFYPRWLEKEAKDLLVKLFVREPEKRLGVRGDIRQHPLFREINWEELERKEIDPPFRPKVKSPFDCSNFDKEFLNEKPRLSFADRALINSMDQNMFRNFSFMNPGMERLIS

[14] = molecular target: Protein kinase C theta type (Homo sapiens) (UniProt Q04759); details: at 10 µM
[15] = molecular target: T3, Protein kinase C iota type (Homo sapiens) (UniProt P41743); details: at 1 µM
T3 sequence (whole entry): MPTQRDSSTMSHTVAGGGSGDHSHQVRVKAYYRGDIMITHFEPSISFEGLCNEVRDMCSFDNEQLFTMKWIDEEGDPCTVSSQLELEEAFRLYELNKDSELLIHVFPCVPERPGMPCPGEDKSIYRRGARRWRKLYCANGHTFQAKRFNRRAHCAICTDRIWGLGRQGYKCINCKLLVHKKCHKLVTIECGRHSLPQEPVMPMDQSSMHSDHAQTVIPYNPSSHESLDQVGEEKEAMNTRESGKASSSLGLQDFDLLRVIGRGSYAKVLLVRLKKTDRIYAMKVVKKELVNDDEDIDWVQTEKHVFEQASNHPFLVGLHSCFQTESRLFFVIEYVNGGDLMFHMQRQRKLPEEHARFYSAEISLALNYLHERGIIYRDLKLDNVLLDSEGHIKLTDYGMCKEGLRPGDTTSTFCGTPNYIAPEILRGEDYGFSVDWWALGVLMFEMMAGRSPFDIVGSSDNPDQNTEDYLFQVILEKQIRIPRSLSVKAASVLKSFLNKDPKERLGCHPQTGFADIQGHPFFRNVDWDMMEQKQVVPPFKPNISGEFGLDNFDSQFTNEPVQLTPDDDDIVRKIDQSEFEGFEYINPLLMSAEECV

[16] = molecular target: T3, Protein kinase C iota type (Homo sapiens); details: at 10 µM
[17] = molecular target: T4, Serine/threonine-protein kinase D1 (Homo sapiens) (UniProt Q15139); details: at 1 µM
T4 sequence (whole entry): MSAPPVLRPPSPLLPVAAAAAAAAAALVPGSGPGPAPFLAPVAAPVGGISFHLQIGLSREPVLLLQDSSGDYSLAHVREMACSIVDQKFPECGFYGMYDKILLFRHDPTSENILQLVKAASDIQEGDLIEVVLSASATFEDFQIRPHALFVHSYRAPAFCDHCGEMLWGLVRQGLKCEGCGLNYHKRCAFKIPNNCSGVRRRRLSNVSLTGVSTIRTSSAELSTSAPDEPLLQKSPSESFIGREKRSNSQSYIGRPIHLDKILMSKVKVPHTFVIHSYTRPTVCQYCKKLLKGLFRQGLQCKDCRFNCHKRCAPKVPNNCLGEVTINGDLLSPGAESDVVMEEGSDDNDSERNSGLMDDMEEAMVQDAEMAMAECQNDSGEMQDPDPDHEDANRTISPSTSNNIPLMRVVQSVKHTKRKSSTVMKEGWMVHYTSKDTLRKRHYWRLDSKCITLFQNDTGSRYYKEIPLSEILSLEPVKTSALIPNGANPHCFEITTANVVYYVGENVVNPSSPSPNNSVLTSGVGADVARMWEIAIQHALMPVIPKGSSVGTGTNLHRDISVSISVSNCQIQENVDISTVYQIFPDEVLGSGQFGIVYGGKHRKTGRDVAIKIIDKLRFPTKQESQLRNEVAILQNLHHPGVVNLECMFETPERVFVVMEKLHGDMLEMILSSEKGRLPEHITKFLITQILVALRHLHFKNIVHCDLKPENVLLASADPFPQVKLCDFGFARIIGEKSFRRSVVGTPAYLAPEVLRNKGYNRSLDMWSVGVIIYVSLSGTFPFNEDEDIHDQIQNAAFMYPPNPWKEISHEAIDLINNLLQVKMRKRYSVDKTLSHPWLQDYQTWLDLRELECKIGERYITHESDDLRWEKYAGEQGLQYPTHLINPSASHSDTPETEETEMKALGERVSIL

[18] = molecular target: T4, Serine/threonine-protein kinase D1 (Homo sapiens); details: at 10 µM
[19] = molecular target: T5, Serine/threonine-protein kinase D2 (Homo sapiens) (UniProt Q9BZL6); details: at 1 µM
T5 sequence (whole entry): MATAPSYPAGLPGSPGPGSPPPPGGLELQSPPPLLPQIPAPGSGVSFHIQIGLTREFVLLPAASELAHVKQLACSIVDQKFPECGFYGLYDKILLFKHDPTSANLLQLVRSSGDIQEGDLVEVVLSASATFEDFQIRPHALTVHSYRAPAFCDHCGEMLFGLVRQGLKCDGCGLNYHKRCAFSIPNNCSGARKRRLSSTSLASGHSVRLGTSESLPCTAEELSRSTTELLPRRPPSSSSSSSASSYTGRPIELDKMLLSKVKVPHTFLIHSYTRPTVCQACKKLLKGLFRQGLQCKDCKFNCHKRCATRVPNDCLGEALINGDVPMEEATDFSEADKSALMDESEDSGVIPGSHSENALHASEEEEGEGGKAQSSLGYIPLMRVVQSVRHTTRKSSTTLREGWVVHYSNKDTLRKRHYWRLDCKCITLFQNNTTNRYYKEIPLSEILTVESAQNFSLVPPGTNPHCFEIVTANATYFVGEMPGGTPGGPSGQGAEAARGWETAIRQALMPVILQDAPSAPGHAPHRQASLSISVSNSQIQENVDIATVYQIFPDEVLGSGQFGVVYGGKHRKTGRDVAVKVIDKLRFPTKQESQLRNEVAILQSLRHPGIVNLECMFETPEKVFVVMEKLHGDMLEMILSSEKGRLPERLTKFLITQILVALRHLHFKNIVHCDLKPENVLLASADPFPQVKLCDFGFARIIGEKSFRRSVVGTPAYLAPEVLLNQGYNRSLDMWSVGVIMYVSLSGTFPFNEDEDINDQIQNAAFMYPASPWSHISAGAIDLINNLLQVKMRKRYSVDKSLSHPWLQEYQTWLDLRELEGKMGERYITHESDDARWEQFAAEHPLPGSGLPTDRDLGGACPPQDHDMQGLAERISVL

[20] = molecular target: T5, Serine/threonine-protein kinase D2 (Homo sapiens); details: at 10 µM

Sequence of Homeodomain-interacting protein kinase 3 (Homo sapiens) (Q9H422 whole entry, looked up): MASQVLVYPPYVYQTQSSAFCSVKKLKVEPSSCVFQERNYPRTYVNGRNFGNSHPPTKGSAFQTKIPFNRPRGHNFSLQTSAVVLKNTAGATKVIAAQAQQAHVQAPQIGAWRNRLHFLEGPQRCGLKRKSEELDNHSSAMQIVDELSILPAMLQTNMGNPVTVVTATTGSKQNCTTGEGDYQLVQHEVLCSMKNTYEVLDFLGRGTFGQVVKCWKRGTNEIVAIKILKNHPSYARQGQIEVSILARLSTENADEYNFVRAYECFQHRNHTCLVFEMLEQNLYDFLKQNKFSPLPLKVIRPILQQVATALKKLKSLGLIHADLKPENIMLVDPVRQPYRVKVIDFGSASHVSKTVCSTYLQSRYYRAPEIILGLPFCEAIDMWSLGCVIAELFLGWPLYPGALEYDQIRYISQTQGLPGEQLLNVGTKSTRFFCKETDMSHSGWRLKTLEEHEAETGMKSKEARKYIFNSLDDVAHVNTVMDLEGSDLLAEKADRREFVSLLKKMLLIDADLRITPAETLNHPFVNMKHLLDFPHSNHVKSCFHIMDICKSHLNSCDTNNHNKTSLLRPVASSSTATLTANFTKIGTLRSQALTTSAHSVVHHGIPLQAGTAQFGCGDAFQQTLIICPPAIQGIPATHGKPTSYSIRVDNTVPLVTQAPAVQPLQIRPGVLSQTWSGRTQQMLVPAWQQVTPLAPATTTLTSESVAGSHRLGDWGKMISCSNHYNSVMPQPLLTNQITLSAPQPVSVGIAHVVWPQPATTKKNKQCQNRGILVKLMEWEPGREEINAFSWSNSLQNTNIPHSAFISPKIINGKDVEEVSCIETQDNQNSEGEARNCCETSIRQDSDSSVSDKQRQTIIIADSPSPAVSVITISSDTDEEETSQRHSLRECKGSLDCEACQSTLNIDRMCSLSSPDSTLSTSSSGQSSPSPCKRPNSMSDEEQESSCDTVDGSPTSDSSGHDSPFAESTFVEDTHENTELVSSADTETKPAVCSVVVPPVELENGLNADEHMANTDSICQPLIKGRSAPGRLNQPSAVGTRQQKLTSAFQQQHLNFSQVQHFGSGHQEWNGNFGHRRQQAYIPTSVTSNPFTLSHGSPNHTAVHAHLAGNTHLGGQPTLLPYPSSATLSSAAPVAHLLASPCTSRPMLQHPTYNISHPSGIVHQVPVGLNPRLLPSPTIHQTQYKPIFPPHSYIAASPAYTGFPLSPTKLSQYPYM

Row | SMILES | residual activity [1] | residual activity [2] | residual activity [3] | residual activity [4] | residual activity [5] | residual activity [6] | residual activity [7] | residual activity [8] | residual activity [9] | residual activity [10] | residual activity [11] | residual activity [12] | residual activity [13] | residual activity [14] | residual activity [15] | residual activity [16] | residual activity [17] | residual activity [18] | residual activity [19] | residual activity [20]
1 | Oc1c2ccccc2c2c3c(cccc13)N=N2 | 19% | 10% | -1% | 57% | 27% | 80% | 83% | 91% | 105% | 106% | 86% | 82% | 90% | 76% | 117% (inactive) | 107% | 32% | -1% | 92% | 36%
2 | Oc1n[nH]c2nnc(-c3c(-c4ccccc4)nn4ccccc34)cc12 | 97% | 114% | 106% | 75% | 67% | 92% | 80% | 67% | 37% | 104% | 78% | 89% | 81% | 75% | 104% (inactive) | 103% | 89% | 71% | 104% | 98%
3 | Cn1nc2c3c(cccc31)C(=O)c1ccccc1-2 | 90% | 41% | 2% | 72% | 53% | 96% | 92% | 111% | 106% | 106% | 88% | 89% | 97% | 86% | 105% (inactive) | 105% | 61% | 54% | 108% | 92%
4 | Nc1ccc2ncnc(NCCc3ccc(Oc4ccccc4)cc3)c2c1 | 93% | 75% | 23% | 67% | 32% | 97% | 89% | 138% | 114% | 96% | 102% | 90% | 108% | 105% | 113% (inactive) | 111% | 91% | 82% | 107% | 102%
5 | CNc1cc2c(Nc3cccc(Br)c3)ncnc2cn1 | 96% | 109% | 53% | 68% | 30% | 62% | 50% | 118% | 109% | 118% | 80% | 90% | 100% | 94% | 94% (inactive) | 102% | 86% | 49% | 104% | 98%
6 | O=c1c2ccccc2[nH]c(=S)n1CCN1CCC(=C(c2ccc(F)cc2)c2ccc(F)cc2)CC1 | 88% | 84% | 52% | 73% | 38% | 101% | 101% | 119% | 104% | 94% | 106% | 83% | 110% | 109% | 109% (inactive) | 81% | 113% | 84% | 100% | 
